From ChEMBL document CHEMBL1157539, “Thousands of chemical starting points for antimalarial lead identification” (Nature, 2010)
“And” between values parts separate entries of the source, which are not always exact repeats. Equal entries are not always repeated.

Columns and labels:
Plasmodium falciparum [1] = assay: GSK_TCMDC: Inhibition of Plasmodium falciparum 3D7 in whole red blood cells, using parasite LDH activity as an index of growth. Test compounds present at 2uM; format: functional
Plasmodium falciparum [2] = assay: GSK_TCMDC: Inhibition of Plasmodium falciparum Dd2 in whole red blood cells, using parasite LDH activity as an index of growth. Test compounds present at 2uM; format: functional

## Cc1nc(N)nc(N)c1-c1cc(Cl)c(Cl)c(Cl)c1
Plasmodium falciparum [1]
  Inhibition: 97%
Plasmodium falciparum [2]
  Inhibition: 0%

## COc1ccccc1-c1nc2c(ccc3nc(N)nc(N)c32)[nH]1
Plasmodium falciparum [1]
  Inhibition: 100%
Plasmodium falciparum [2]
  Inhibition: 93%

## Cc1nc(C)c(-c2ccc(Oc3cccc(OC(F)(F)F)c3)cc2)c(O)c1Br
Plasmodium falciparum [1]
  Inhibition: 100%
Plasmodium falciparum [2]
  Inhibition: 96%

## Nc1nc(N)c2c(Oc3ccc(Cl)c(Cl)c3)cccc2n1
Plasmodium falciparum [1]
  Inhibition: 95%
Plasmodium falciparum [2]
  Inhibition: 22%

## Cc1nc(C)c(-c2ccc(Oc3ccc(OC(F)(F)F)cc3)cc2)c(OC(=O)c2ccc(CN(C)C)cc2)c1Cl
Plasmodium falciparum [1]
  Inhibition: 98%
Plasmodium falciparum [2]
  Inhibition: 98%

## CC(CNC(=N)c1cccc(C(=N)NCC(C)Oc2cccc(C3CCCCC3)c2)n1)Oc1cccc(C2CCCCC2)c1.Cl (stereo not given)
Plasmodium falciparum [1]
  Inhibition: 90%
Plasmodium falciparum [2]
  Inhibition: 31%

## CCc1cccc(-c2cc(N)n(C)c3nc(N)nc(=O)c2-3)c1
Plasmodium falciparum [1]
  Inhibition: 85%
Plasmodium falciparum [2]
  Inhibition: 28%

## Cc1nc(C)c(-c2ccc(Oc3cc(Cl)cc(Cl)c3)cc2)c(O)c1Br
Plasmodium falciparum [1]
  Inhibition: 96%
Plasmodium falciparum [2]
  Inhibition: 97%

## Nc1ncc(-c2ccc(Br)cc2)c(N)n1
Plasmodium falciparum [1]
  Inhibition: 89%
Plasmodium falciparum [2]
  Inhibition: 0%

## Cc1ccc(Cn2ccc3c4c(N)nc(N)nc4ccc32)cc1
Plasmodium falciparum [1]
  Inhibition: 99%

## CN(Cc1cnc2nc(N)nc(N)c2n1)c1ccc(C(=O)N[C@@H](CCC(=O)O)C(=O)O)cc1 [METHOTREXATE]
Plasmodium falciparum [1]
  Inhibition: 91% and 92%
Plasmodium falciparum [2]
  Inhibition: 44% and 66%

## CCCCc1cc(Cc2cnc(N)nc2N)cc(OC)c1OC.Cl
Plasmodium falciparum [1]
  Inhibition: 86%
Plasmodium falciparum [2]
  Inhibition: 0%

## Nc1ncc(-c2ccc(F)c(Cl)c2)c(N)n1
Plasmodium falciparum [1]
  Inhibition: 83%
Plasmodium falciparum [2]
  Inhibition: 0%

## Cc1nc2nc(N)nc(N)c2c(C)c1Cc1ccc([N+](=O)[O-])cc1.Cl
Plasmodium falciparum [1]
  Inhibition: 98%
Plasmodium falciparum [2]
  Inhibition: 11%

## Cc1c(C(C)(C)C)ccc2nc(N)nc(N)c12
Plasmodium falciparum [1]
  Inhibition: 89%
Plasmodium falciparum [2]
  Inhibition: 0%

## COCCOCCOCCn1ccc2c3c(N)nc(N)nc3ccc21
Plasmodium falciparum [1]
  Inhibition: 97%
Plasmodium falciparum [2]
  Inhibition: 0%

## COc1cc2c(cc1OC)C(C)(C)CN1Cc3c(c(CO)c(OC)c(OC)c3OC)CC21.Cl (stereo not given)
Plasmodium falciparum [1]
  Inhibition: 95%
Plasmodium falciparum [2]
  Inhibition: 9%

## Cc1cc(=O)c(-c2ccc(Oc3ccc(OC(F)(F)F)cc3)cc2)c(C)[nH]1
Plasmodium falciparum [1]
  Inhibition: 93%
Plasmodium falciparum [2]
  Inhibition: 61%

## Cc1nc(C)c(-c2ccc(Oc3ccc(OC(F)(F)F)cc3)cc2)c(OC(=O)c2ccccc2)c1Cl
Plasmodium falciparum [1]
  Inhibition: 97%
Plasmodium falciparum [2]
  Inhibition: 97%

## Nc1nc(N)c2c(Sc3ccccc3)cccc2n1
Plasmodium falciparum [1]
  Inhibition: 97%
Plasmodium falciparum [2]
  Inhibition: 0%

## CCN(CC)CCCN(CCCN(CC)CC)c1cc(C)nc(Nc2ccc(Br)cc2)n1.Cl
Plasmodium falciparum [1]
  Inhibition: 100%
Plasmodium falciparum [2]
  Inhibition: 40%

## CCc1cc2c3c(N)nc(N)nc3ccc2n1C(C)(C)C
Plasmodium falciparum [1]
  Inhibition: 99%

## Nc1nc(N)c2c(Oc3cc(Cl)c(Cl)c(Cl)c3)cccc2n1
Plasmodium falciparum [1]
  Inhibition: 100%
Plasmodium falciparum [2]
  Inhibition: 92%

## CC(C)(C)c1ccc(-c2nc3c(ccc4nc(N)nc(N)c43)[nH]2)cc1.Cl
Plasmodium falciparum [1]
  Inhibition: 100%
Plasmodium falciparum [2]
  Inhibition: 100%

## COc1ccc(Cc2c(Cl)nc3nc(N)nc(N)c3c2C)c(OC)c1OC
Plasmodium falciparum [1]
  Inhibition: 98%
Plasmodium falciparum [2]
  Inhibition: 0%

## Nc1nc(N)c2cc(Cc3ccc([N+](=O)[O-])cc3)cnc2n1.O=S(=O)(O)O
Plasmodium falciparum [1]
  Inhibition: 91%
Plasmodium falciparum [2]
  Inhibition: 0%

## Cc1cccc(Cn2ccc3c(N)nc(N)nc32)c1
Plasmodium falciparum [1]
  Inhibition: 82%

## Cc1ccc2ccncc2c1N
Plasmodium falciparum [1]
  Inhibition: 96%
Plasmodium falciparum [2]
  Inhibition: 4%

## CCCCCCOc1ccc2ccccc2c1CNCCCCCCNCc1c(OCCCCCC)ccc2ccccc12.CS(=O)(=O)O
Plasmodium falciparum [1]
  Inhibition: 85%
Plasmodium falciparum [2]
  Inhibition: 55%

## COc1ccc(Cc2cnc(N)nc2N)cc1OCCCOc1ccccc1
Plasmodium falciparum [1]
  Inhibition: 91%
Plasmodium falciparum [2]
  Inhibition: 4%

## C=CCOc1ccc(Cc2cnc(N)nc2N)cc1CCC
Plasmodium falciparum [1]
  Inhibition: 93%
Plasmodium falciparum [2]
  Inhibition: 0%

## CC(C)(C)c1ccc(-c2nnc(N)nc2N)cc1
Plasmodium falciparum [1]
  Inhibition: 92%
Plasmodium falciparum [2]
  Inhibition: 0%

## CN(C)S(=O)(=O)n1ccc2c3c(N)nc(N)nc3ccc21
Plasmodium falciparum [1]
  Inhibition: 94%
Plasmodium falciparum [2]
  Inhibition: 0%

## CCCc1cc2c3c(N)nc(N)nc3ccc2n1CC
Plasmodium falciparum [1]
  Inhibition: 96%
Plasmodium falciparum [2]
  Inhibition: 6%

## Cl.N=C(N)c1ccc2[nH]c(-c3cc4cc(C(=N)N)ccc4o3)cc2c1
Plasmodium falciparum [1]
  Inhibition: 94%
Plasmodium falciparum [2]
  Inhibition: 87%

## CC1CNC(c2ccc(NC(=O)Nc3ccc(C4=NC(C)CN4)cc3)cc2)=N1.Cl (stereo not given)
Plasmodium falciparum [1]
  Inhibition: 85%
Plasmodium falciparum [2]
  Inhibition: 67%

## Cl.Oc1cc2ccccc2cc1CNC1CCCCC1
Plasmodium falciparum [1]
  Inhibition: 98%
Plasmodium falciparum [2]
  Inhibition: 89%

## CC(C)CNc1nc(N)nc2ccc3c(ccn3CC(C)C)c12
Plasmodium falciparum [1]
  Inhibition: 99%
Plasmodium falciparum [2]
  Inhibition: 51%

## Cc1ccccc1Cn1ccc2c3c(N)nc(N)nc3ccc21
Plasmodium falciparum [1]
  Inhibition: 100%

## CC(=O)Oc1c(Cl)c(C)nc(C)c1-c1ccc(Oc2ccc(OC(F)(F)F)cc2)cc1
Plasmodium falciparum [1]
  Inhibition: 97%
Plasmodium falciparum [2]
  Inhibition: 98%

## CCCCN(CCCC)Cc1cc(N(C)c2ccc([N+](=O)[O-])cn2)ccc1O.O=C(O)C(=O)O
Plasmodium falciparum [1]
  Inhibition: 98%
Plasmodium falciparum [2]
  Inhibition: 98%

## Cc1cc(O)c(-c2ccc(OCc3ccc(Cl)cc3)cc2)c(C)n1
Plasmodium falciparum [1]
  Inhibition: 93%
Plasmodium falciparum [2]
  Inhibition: 76%
